The source of these data is paper PMC5540273 (PLoS ONE, 2017).
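Further: KINOMEscan kinase panel screen.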

This assay deals with PAK6. To be noted: concentration: 1 μM, replicates: in singlicate; n = 1.
`CCC(CC)(CC)n1cnc2c(N)ncnc21` [SKF-97620]: the “%Inh” value is listed as 0%.

For the compound `Cc1ccc(NC(=O)c2cccc(C#N)c2)cc1-c1ccc(C(=O)Nc2ccncc2)cc1` [GSK1398463], the “%Inh” value is listed as 0%. Regarding `CSc1nn2c(=O)cc(N3CCOCC3)nc2n1Cc1cccc(Cl)c1Cl` [GSK2347225], the “%Inh” value is listed as 0%.

`FC(F)(F)c1cc(Nc2nccc(-c3c(-c4ccc(Cl)cc4)nn4ncccc34)n2)ccc1Cl` [GW829351]: the “%Inh” value was determined as 0%.

Consider `CC(=O)Nc1n[nH]c2ncc(-c3ccccc3)cc12` [SB-548492], for which the “%Inh” value was 12%. The same measure for `O=C(Nc1n[nH]c2nc(-c3ccco3)c(Br)cc12)c1ccc(CN2CCCC2)cc1.O=C(O)[C@H](O)[C@@H](O)C(=O)O` [SB-742352]: 0%; for `O=C(NCCCN1CCCC1=O)c1cnc(NCc2cc(Cl)ccc2Cl)nc1NC1CCNCC1`: 0%. The same measure for `Nc1nccc2scc(-c3ccc4c(c3)CCN4C(=O)Cc3cc(F)ccc3F)c12` [GSK2587663]: 0%. The value for `CN1CCC(n2cnc(-c3ccc(F)cc3)c2-c2ccnc(NC3CCNCC3)n2)CC1` [SB-229482] was 11%. As to `Oc1ccc2ncnc(Nc3ccc(OCc4ccccc4)cc3)c2c1` [GI262866], the “%Inh” value is listed as 0%. The same measure for `COc1ccc(NC(=O)c2ccc(-c3cc(-c4nnc(C)o4)ccc3C)cc2)cc1` [GW595885]: 0%.

As to `CC(C)N1CCC(n2cnc(-c3ccc(F)cc3)c2-c2ccnc(N)n2)CC1` [SB-223132], the “%Inh” value was 0%. With `COc1ccc(Nc2nccc(N3CCC(NC(=O)Nc4ccc5c(c4)OCO5)C3)n2)cc1` (stereo not drawn) [GSK1379745], the “%Inh” value is 0%. In the case of `COC(=O)c1cccc(NC(=O)NCCNc2ccnc(Nc3ccc(F)cc3)n2)c1` [GSK1379883], the “%Inh” value turned out to be 0%.

With `COc1cc2c(Nc3cccc(NC(=O)c4ccccc4)c3)ncnc2cc1OCCCN1CCOCC1` [GSK223810], the “%Inh” value was 0%. The value for `O=C(Nc1ccccc1)Nc1ccc(Oc2ccc3nccn3n2)cc1` was 0%.

Take `Nc1nc(-c2ccccn2)c(-c2ccnc3ccccc23)s1` [GW548057]: the “%Inh” value stood at 1%.

For the compound `Cc1ccc(O)cc1Nc1cc(C(F)(F)F)nc2ccc(-c3ccncc3)cc12` [GW630823], the “%Inh” value came to 20%.

For the compound `Fc1cccc(COc2ccc(Nc3ncnc4sc(-c5ccc[nH]5)cc34)cc2Cl)c1` [GW707818], the “%Inh” value was 11%. On to `Fc1cccc(COc2ccc(Nc3ncnc4cc[nH]c34)cc2Cl)c1`, for which the “%Inh” value is 0%.

Turning to `Nc1nc(-c2ccc3c(N)n[nH]c3c2)cc(N2CCC[C@@H](C(=O)Nc3ccccc3)C2)n1.O=C(O)C(F)(F)F.O=C(O)C(F)(F)F` [GSK2288359], the “%Inh” value is recorded as 0%.

Consider `O=C(CCO)NCCn1ccc2ncnc(Nc3ccc(Oc4cccc(C(F)(F)F)c4)c(Cl)c3)c21`, for which the “%Inh” value worked out at 0%. As to `CNc1nccc(-c2c(-c3ccc(F)cc3)ncn2CCCN2CCOCC2)n1` [SB-222516], the “%Inh” value stood at 0%.

As for `Cc1ccc(C)c(NC(=O)NCCNc2ccnc(Nc3ccc(F)cc3)n2)c1` [GSK1379878], the “%Inh” value was determined as 100%. For `CC(C)(C)c1ccc(-n2cnc3c(N)ncnc32)cc1` [SKF-97263], the “%Inh” value is reported as 0%. Turning to `CS(=O)(=O)CCNCc1nc(-c2ccc3ncnc(Nc4ccc(OCc5cccc(F)c5)c(Cl)c4)c3c2)cs1.Cl` [GW583340], the “%Inh” value is listed as 0%.

For `CCCc1ccc(S(=O)(=O)NC2CCN(c3ccnc(Nc4ccc(OC)cc4)n3)C2)cc1` (stereo not drawn) [GSK1379737], the “%Inh” value stood at 0%. As to `FC(F)(F)c1ccc(-c2nn3ncccc3c2-c2ccnc(Nc3cccc(C(F)(F)F)c3)n2)cc1` [GW828205], the “%Inh” value was found to be 20%. With `Cc1cccc(-c2nc(Nc3ccc4[nH]nnc4c3)c3ccccc3n2)n1` [GW867587], the “%Inh” value was found to be 0%. Take `O=C(Nc1ccccc1F)NC1CCN(c2ccnc(Nc3ccc(F)cc3)n2)C1` (stereo not drawn) [GSK1379722]: the “%Inh” value turned out to be 0%.

Consider `COc1ccc(NC(=O)Nc2ccc(C)c(-c3ccc(C(=O)Nc4ccncc4)cc3)c2)cc1` [GSK1398475], for which the “%Inh” value is 0%. The value for `Clc1ccc(-c2cc(-c3c[nH]nc3-c3ccccn3)ccn2)cc1` [GW681251] was 1%; that for `Clc1cc(Nc2ncnc3cc[nH]c23)ccc1OCc1ccccn1` was 29%; that for `CNc1nccc(-c2c(-c3ccc(F)cc3)ncn2C2CCN(C)CC2)n1` [SB-222903] was 0%. As to `c1ccc(-c2ccc3c(-c4ccnc(Nc5ccc6c(c5)OCCO6)n4)cnn3n2)cc1` [GW818941], the “%Inh” value stood at 83%. The value for `COc1ccc(-c2nc3n(c2-c2ccncc2)CCC3)cc1` [SKF-104493] was 0%.
